Measured values taken from PubChem BioAssay.
Active and inactive are the calls of the source.

Assay: splicing luciferase reporter signal modulators, primary screen, spliceosome inhibition project, cell-based, HEK293, splice +/- reporter (AID 1101);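 further: HEK293 cells carrying a splicing-competent luciferase reporter gene; test concentration not given here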
Settings: luminescence, 24 h, higher = more signal, called active from +8 up or from −8 down

| Structure (SMILES) | z-score |
| --- | --- |
| C=CCC(OC(C)=O)[C@@H]1[C@@H](N(Cc2ccc(-c3ccccc3)cc2)C(=O)c2ccc(-c3ccccc3)cc2)c2cc(OCCCO)ccc2N1C(=O)c1ccc2ccccc2c1 (stereo partly specified) | -1.22 (inactive) |
| CCOC(=O)C[C@H]1[C@H](OC(=O)c2cc3ccccc3oc2=O)[C@@H](NC(=O)c2ccc3ccccc3n2)c2cc(OCCCO)ccc2N1C(=O)Cc1ccc(OC)cc1 | -0.362 (inactive) |
| Cc1ccc(S[C@]2(C(=O)NCC(F)(F)F)CC(=O)N(Cc3cc(C(F)(F)F)cc(C(F)(F)F)c3)[C@@H]2c2ccc(CO)cc2)cc1 | 0.507 (inactive) |
| COC(=O)[C@@]1(Cc2ccc(OC)cc2)[C@H]2c3cc(C(=O)N4CCCC4)n(CCc4c[nH]c5ccc(O)cc45)c3C[C@H]2CN1C(=O)c1ccccc1 | 0.129 (inactive) |
| NC(=O)[C@@]1(Cc2ccccc2)COC(c2ccc(OCCCO)cc2)=N1 | 0.444 (inactive) |
| COCCOC(=O)N1C(=O)[C@@]2(c3cc(C#CCCO)ccc31)[C@H](C(=O)Nc1nc3ccccc3s1)[C@H]1C(=O)O[C@H](c3ccccc3)[C@H](c3ccccc3)N1[C@@H]2c1ccc(O)cc1 | -0.221 (inactive) |
| COc1ccc([Si](C)(C)[C@@H]2[C@@H](CCO)O[C@]3(C(=O)N(Cc4ccccc4)c4ccc(N5CCOC5=O)cc43)[C@H]2C)cc1 | -1.64 (inactive) |
| C=C(/C(=C/C[C@H](OC(C)=O)c1ccc(CO)o1)c1cnc2ccccc2c1)C(C)C | 0.652 (inactive) |
| COC(=O)[C@@]1(Cc2ccccc2)[C@H]2c3cc(C(=O)N4CCCC4)n(CCc4ccccn4)c3C[C@H]2CN1C(=O)c1ccccc1 | -2.09 (inactive) |
| COCC(=C=CC[C@H](O)c1ccc(OCCO)cc1)CCO | -0.51 (inactive) |
| CCOC(=O)C1=C[C@@H](C(C)(C)C)N(S(=O)(=O)c2ccc(C)cc2)[C@H]1c1cccc2ccccc12 | -0.134 (inactive) |
| C=CC[C@@]1(C(=O)NCCCOC)N=C(c2ccc(OCCCO)cc2)O[C@@H]1c1ccccc1 | -1.39 (inactive) |
| [N-]=[N+]=Nc1ccccc1C[C@]1(C(=O)NCCN2CCOCC2)COC(c2ccc(OCCCO)cc2)=N1 | -0.388 (inactive) |
| Cc1ccc(F)cc1S(=O)(=O)N[C@@H]1CCN(Cc2ccc(Br)cc2)C1 | -1.12 (inactive) |
| OCCCC1=CC(c2ccc(CN3CCCC3)cc2)N(Cc2cc3c(cc2Br)OCO3)CC1 (stereo unspecified) | 0.361 (inactive) |
| COC(=O)C1=CC(CCCO)=CC(c2ccc(CN3CCCC3)cc2)N(Cc2cccc(OC(F)(F)F)c2)C=C1C(=O)OC (stereo unspecified) | -0.656 (inactive) |
| CC(CO)N1C(=O)[C@@H]2[C@H]3C(=O)OCC=C[C@H]3OC23C=CCN(Cn2nnc4ccccc42)C(=O)[C@@H]13 (stereo partly specified) | 1.12 (inactive) |
| CC(C)NC(=O)[C@@]1(c2ccc([N+](=O)[O-])cc2)CC(=O)N(C2CCCCC2)[C@@H]1c1ccc(CO)cc1 | 0.458 (inactive) |
| O=C1CS(=O)(=O)C(c2cccc([N+](=O)[O-])c2)N1c1ccccc1 (stereo unspecified) | -0.856 (inactive) |
| NC(=O)NCC#Cc1ccc2c(c1)[C@]1(C(=O)N2)[C@H](c2ccccc2OCCO)N2[C@H](c3ccccc3)[C@H](c3ccccc3)OC(=O)[C@H]2[C@@H]1C(=O)NC[C@H](O)c1ccccc1 | -1.14 (inactive) |
| CCCC[C@@H](O)C1=C(COc2ccccc2)C[C@H]2C(=O)N(Cc3ccccc3)C(=O)[C@H]2[C@H]1CO | -0.249 (inactive) |
| COC(=O)[C@@]1(Cc2ccc(F)cc2)[C@H]2c3cc(C(=O)N(C)C)n(Cc4ccc(OC(F)(F)F)cc4)c3C[C@H]2CN1C(=O)c1ccccc1 | 1.32 (inactive) |
| COCCOC(=O)N1C(=O)[C@@]2(c3cc(C#CC4=CCCCC4)ccc31)[C@H](c1ccccc1OCCO)N1[C@H](c3ccccc3)[C@H](c3ccccc3)OC(=O)[C@H]1[C@@H]2C(=O)N1CCN(c2ncccn2)CC1 | -1.46 (inactive) |
| O=C1OCCC=C[C@H]2OC34C=CCN(c5ccc6ccccc6c5)C(=O)[C@H]3N(CCCO)C(=O)[C@@H]4C12 (stereo partly specified) | -1 (inactive) |
| CCCC=C(CCC)[C@@H](NS(=O)(=O)CC12CCC(CC1=O)C2(C)C)c1ccc(C(=O)OC)cc1 (stereo partly specified) | -0.422 (inactive) |
| CC(C)[Si](C#C[Si](C(C)C)(C(C)C)C(C)C)(O[C@H](c1ccccc1)c1cn(Cc2ccccc2)nn1)C(C)C | 0.501 (inactive) |
